From PubChem BioAssay (Tox21) come the findings set out here.

Unmarked numbers belong to inactive results. Records with an inconclusive call do not appear. Activity calls are given as the source filed them. Unless noted, calls come from the whole dose curve; as a rule, active = well fitted curve in the direction sought with a large enough effect in the repeat runs; inconclusive = weak or mixed curves; inactive = no such curve, though single readings can be large; an effect the other way counts as inactive or inconclusive.

Test [1] can be described thus: Human pregnane X receptor (PXR) small molecule agonists, qHTS cell viability counter screen (AID 1346977). Note: nearly all actives have a fitted effect of over 50% in size. An outline of the steps:
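Readout is CellTiter-Fluor fluorescence from PXR-Luc HepG2 cells. Plated cells rested 5hr, then were treated with compounds for 24hr at 37C and 5% CO2, with reagent present during the last hour.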
For orientation: In qHTS, concentration-response curves come from the screen itself.

A short description of test [2]: Caspase-3/7 induction in HepG2 cells by small molecules, qHTS assay (AID 1346978). Note: nearly all actives have a fitted effect of over 15% in size. In short, it runs like this: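 Wild-type HepG2 cells (2,000/well) were settled 5 h at 37 C, 5% CO2, then exposed to compounds in DMSO for 17 h. Caspase-3/7 activity was read by luminescence 30 min after adding Caspase-Glo 3/7 reagent at room temperature.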
The nature of test [3]: Caspase-3/7 induction in CHO-K1 cells by small molecules, qHTS cell viability counter screen (AID 1346979). Note: nearly all actives have a fitted effect of over 35% in size. In short, it runs like this:
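To flag cytotoxic compounds, treated CHO-K1 wild-type cells were given CellTiter-Fluor at 16hr and read fluorescently after 1hr at 37C; the caspase-3/7 luminescence was measured in these same wells.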

Test [4] can be described thus: Caspase-3/7 induction in CHO-K1 cells by small molecules, qHTS assay (AID 1346980). Note: nearly all actives have a fitted effect of over 15% in size. In short, it runs like this: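 Wild-type cells were seeded at 1,500 per well and settled 5 hr at 37 C, 5% CO2, then exposed to DMSO-dissolved compounds for 17 hr. Caspase-Glo 3/7 reagent was added, and luminescence was read after 30min at room temperature.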
Test [5] is described as follows: Caspase-3/7 induction in HepG2 cells by small molecules, qHTS cell viability counter screen (AID 1346981). Note: series mostly up to about 92 µM; nearly all actives have a fitted effect of over 30% in size. An outline of the steps:
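In this quantitative HTS counter screen, compounds delivered in DMSO were left on unmodified HepG2 cells for 16 hr at 37 C. Viability was then determined fluorometrically with CellTiter-Fluor, in parallel with caspase-3/7 induction in the same wells.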

The target of test [6] is Nuclear receptor subfamily 1 group I member 2 (Homo sapiens) (UniProt O75469). Put plainly: Human pregnane X receptor (PXR) small molecule agonists, qHTS assay (AID 1346982). Note: nearly all actives have a fitted effect of over 35% in size. An outline of the steps: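 Reporter HepG2 cells expressing PXR-Luc are cultured in charcoal-stripped FBS (5%), treated with compounds for 24 hr at 37 C, and assayed by ONE-Glo luminescence after 30 min at room temperature.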

Test [7] has as its target Cytochrome P450 2D6 (Homo sapiens) (UniProt P10635). The test can be described thus: Cytochrome P450 Family 2 Subfamily D Member 6 (CYP2D6) small molecule antagonists: luciferase reporter qHTS assay (AID 1671196). Note: nearly all actives have a fitted effect of over 50% in size. Note: potency is the fitted concentration of half-maximal effect. An outline of the steps:
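Test chemicals meet CYP2D6 plus proluciferin substrate (10 min, RT); NADPH regenerating solution then drives turnover for 1 h. Detection reagent halts the reaction; luminescence measured after 20 min.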
Background: A reporter such as luciferase makes a cellular process visible.

The target of test [8] is Cytochrome P450 2C19 (Homo sapiens) (UniProt P33261). Put plainly: Cytochrome P450 Family 2 Subfamily C Member 19 (CYP2C19) small molecule antagonists: luciferase reporter qHTS assay (AID 1671197). Note: nearly all actives have a fitted effect of over 65% in size. Note: potency is the fitted concentration of half-maximal effect. In short, it runs like this: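 Quantitative high-throughput screen of the Tox21 library using CYP2C19 with proluciferin substrate. Reaction: NADPH regeneration, 37C, 1 h, after 10 min compound preincubation at room temperature. Readout: luminescence.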

The target in test [9] is Cytochrome P450 1A2 (Homo sapiens) (UniProt P05177). Put plainly: Cytochrome P450 Family 1 Subfamily A Member 2 (CYP1A2) small molecule antagonists: luciferase reporter qHTS assay (AID 1671199). Note: nearly all actives have a fitted effect of over 50% in size. Note: potency is the fitted concentration of half-maximal effect. An outline of the steps: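 Steps: enzyme-substrate mix dispensed; test compounds and furafylline control pinned in; 10 min room temperature; NADPH regeneration solution added, 1 h; reaction stopped with luciferin detection reagent; luminescence read after 20 min.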

Test [10] concerns the target Voltage-gated inwardly rectifying potassium channel KCNH2 (Homo sapiens) (UniProt Q12809). Put plainly: Human Ether-a-go-go-Related Gene (hERG) channel small molecule antagonists: fluorescence cell-based qHTS assay (AID 1671200). Note: nearly all actives have a fitted effect of over 50% in size. Note: potency is the fitted concentration of half-maximal effect. An outline of the steps:
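Measured: Tl+ flux via fluorescence (480/540 nm) in hERG-expressing U2OS cells after 1 h dye loading at room temperature.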

Test [11] has as its target Cytochrome P450 3A4 (Homo sapiens) (UniProt P08684). Put plainly: Cytochrome P450 Family 3 Subfamily A Member 4 (CYP3A4) small molecule antagonists: luciferase reporter qHTS assay (AID 1671201). In short, it runs like this:
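Setup: enzyme-substrate mix, compound pin transfer, 10 min RT. Reaction: NADPH regeneration solution, 1 h RT. Readout: detection reagent stops turnover, luminescence measured after 20 min, expressed in relative luminescence units.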

Test [12] addresses Thyrotropin-releasing hormone receptor (Homo sapiens) (UniProt P34981). The test can be described thus: qHTS assay to identify small molecule agonists of the thyrotropin-releasing hormone receptor (TRHR) signaling pathway (AID 1346891; calls by dose curve;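 note: HEK293 cells expressing TRHR with calcium dye readout; series mostly up to about 58 µM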). In short, it runs like this: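 In 1536-format, 1500 TRHR-Hek293 cells per well grew 18 h, took up calcium dye for 2 h at 37 °C, received compound, and were read kinetically; 15-point titrations, triplicates.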

Test [13] concerns the target Cytochrome P450 2C9 (Homo sapiens) (UniProt P11712). Put plainly: Cytochrome P450 Family 2 Subfamily C Member 9 (CYP2C9) small molecule antagonists: luciferase reporter qHTS assay (AID 1671198). Note: nearly all actives have a fitted effect of over 50% in size. Note: potency is the fitted concentration of half-maximal effect. An outline of the steps:
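CYP2C9 activity was measured with a P450-Glo proluciferin substrate. Enzyme–substrate mix was held with compound for 10 min at room temperature, then NADPH regeneration solution was added for 1 h at 37C. Luciferin product was read as luminescence.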

Test [14] deals with Nuclear receptor subfamily 1 group I member 2 (Rattus norvegicus) (UniProt Q9R1A7). Put plainly: Rat pregnane X receptor (rPXR) activation by small molecules, qHTS assay (AID 1346983). Note: nearly all actives have a fitted effect of over 20% in size. Particulars: rPXR luciferase reporter cells, One-Glo luminescence, 24 h; max activation: stronger effect = higher value. In short, it runs like this: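 Cell-based rPXR luciferase reporter assay, 2,000 cells per well, rested 5hr at 37 C before compound addition in DMSO, then 24 hr at 37 C. One-Glo reagent was added and luminescence read after 30 min at room temperature.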

Test [15] addresses Nuclear receptor subfamily 1 group I member 2 (Homo sapiens) (UniProt O75469). The test can be described thus: CYP3A4 induction through human pregnane X receptor (PXR) by small molecules, qHTS assay (AID 1346984). Note: nearly all actives have a fitted effect of over 40% in size. An outline of the steps:
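Induction measured in HepG2-based DPX-2 cells co-expressing human PXR and a CYP3A4 promoter-driven luciferase. After a 24-hour compound exposure, cells received CYP3A4 luciferin substrate at 3uM final for 3 hours, and light output was then recorded.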

Test [16] has the same target. The test can be described thus: Human pregnane X receptor (PXR) activation by small molecules, qHTS assay (AID 1346985). Note: nearly all actives have a fitted effect of over 40% in size. An outline of the steps:
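DPX-2 cells (HepG2 co-transfected with a PXR response element and a CYP3A4-promoter luciferase construct) were seeded at 2,000 per well, rested 5 hr at 37C, then exposed to DMSO-dissolved compounds for 24 hr. Activation was read as luciferase luminescence.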
% is set by controls: 0 for no effect and ±100 for the full control effect.

Sequence of Cytochrome P450 2C9 (Homo sapiens) (P11712 whole entry, looked up): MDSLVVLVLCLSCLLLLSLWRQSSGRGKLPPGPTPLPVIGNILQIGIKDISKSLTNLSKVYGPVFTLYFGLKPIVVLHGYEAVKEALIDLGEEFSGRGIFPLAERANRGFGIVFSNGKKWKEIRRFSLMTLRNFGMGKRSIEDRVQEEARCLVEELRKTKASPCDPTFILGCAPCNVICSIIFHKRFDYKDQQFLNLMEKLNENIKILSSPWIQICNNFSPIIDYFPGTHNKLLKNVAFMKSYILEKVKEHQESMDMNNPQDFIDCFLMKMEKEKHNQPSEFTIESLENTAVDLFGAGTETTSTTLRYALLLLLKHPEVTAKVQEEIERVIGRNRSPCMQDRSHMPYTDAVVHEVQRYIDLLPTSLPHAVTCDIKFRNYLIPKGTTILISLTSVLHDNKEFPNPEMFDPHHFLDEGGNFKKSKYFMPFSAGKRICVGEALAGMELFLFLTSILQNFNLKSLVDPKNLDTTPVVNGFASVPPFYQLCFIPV
Sequence of Thyrotropin-releasing hormone receptor (Homo sapiens) (P34981 whole entry, looked up): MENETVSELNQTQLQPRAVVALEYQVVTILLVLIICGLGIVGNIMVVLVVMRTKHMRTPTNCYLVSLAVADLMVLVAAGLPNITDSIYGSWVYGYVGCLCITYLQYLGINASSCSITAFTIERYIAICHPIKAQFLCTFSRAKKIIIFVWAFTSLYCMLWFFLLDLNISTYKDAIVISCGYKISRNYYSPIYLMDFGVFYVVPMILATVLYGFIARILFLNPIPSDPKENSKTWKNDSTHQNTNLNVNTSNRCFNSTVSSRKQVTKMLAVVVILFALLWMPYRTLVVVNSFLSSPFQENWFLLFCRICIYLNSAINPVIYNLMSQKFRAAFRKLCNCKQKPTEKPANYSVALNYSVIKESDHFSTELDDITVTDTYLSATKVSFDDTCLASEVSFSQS
Sequence of Cytochrome P450 3A4 (Homo sapiens) (P08684 whole entry, looked up): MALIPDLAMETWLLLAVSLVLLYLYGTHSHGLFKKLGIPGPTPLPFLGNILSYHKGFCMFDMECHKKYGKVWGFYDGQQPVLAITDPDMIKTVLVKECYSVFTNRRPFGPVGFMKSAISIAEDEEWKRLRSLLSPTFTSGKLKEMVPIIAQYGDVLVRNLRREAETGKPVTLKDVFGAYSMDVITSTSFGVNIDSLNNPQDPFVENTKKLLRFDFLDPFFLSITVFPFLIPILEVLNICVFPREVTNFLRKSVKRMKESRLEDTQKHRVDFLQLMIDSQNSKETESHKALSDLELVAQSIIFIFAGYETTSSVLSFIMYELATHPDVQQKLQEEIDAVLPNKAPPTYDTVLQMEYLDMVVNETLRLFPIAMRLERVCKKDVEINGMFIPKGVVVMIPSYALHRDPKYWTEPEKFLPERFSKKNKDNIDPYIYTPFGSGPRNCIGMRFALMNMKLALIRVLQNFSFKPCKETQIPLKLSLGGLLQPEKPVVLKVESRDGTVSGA
Sequence of Cytochrome P450 2D6 (Homo sapiens) (P10635 whole entry, looked up): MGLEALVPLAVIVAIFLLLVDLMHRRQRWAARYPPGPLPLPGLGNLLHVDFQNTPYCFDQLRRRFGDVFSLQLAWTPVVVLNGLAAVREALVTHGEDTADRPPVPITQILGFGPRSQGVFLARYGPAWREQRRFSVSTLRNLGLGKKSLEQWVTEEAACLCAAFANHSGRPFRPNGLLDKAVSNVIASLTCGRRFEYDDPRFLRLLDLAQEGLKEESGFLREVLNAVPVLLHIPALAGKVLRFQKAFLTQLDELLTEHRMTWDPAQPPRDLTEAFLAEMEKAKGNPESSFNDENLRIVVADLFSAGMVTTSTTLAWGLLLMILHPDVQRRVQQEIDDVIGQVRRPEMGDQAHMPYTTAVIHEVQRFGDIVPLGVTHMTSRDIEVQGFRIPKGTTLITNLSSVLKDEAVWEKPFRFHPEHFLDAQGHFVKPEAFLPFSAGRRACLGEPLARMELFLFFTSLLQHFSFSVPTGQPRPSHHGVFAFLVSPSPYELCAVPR
Sequence of Voltage-gated inwardly rectifying potassium channel KCNH2 (Homo sapiens) (Q12809 whole entry, looked up): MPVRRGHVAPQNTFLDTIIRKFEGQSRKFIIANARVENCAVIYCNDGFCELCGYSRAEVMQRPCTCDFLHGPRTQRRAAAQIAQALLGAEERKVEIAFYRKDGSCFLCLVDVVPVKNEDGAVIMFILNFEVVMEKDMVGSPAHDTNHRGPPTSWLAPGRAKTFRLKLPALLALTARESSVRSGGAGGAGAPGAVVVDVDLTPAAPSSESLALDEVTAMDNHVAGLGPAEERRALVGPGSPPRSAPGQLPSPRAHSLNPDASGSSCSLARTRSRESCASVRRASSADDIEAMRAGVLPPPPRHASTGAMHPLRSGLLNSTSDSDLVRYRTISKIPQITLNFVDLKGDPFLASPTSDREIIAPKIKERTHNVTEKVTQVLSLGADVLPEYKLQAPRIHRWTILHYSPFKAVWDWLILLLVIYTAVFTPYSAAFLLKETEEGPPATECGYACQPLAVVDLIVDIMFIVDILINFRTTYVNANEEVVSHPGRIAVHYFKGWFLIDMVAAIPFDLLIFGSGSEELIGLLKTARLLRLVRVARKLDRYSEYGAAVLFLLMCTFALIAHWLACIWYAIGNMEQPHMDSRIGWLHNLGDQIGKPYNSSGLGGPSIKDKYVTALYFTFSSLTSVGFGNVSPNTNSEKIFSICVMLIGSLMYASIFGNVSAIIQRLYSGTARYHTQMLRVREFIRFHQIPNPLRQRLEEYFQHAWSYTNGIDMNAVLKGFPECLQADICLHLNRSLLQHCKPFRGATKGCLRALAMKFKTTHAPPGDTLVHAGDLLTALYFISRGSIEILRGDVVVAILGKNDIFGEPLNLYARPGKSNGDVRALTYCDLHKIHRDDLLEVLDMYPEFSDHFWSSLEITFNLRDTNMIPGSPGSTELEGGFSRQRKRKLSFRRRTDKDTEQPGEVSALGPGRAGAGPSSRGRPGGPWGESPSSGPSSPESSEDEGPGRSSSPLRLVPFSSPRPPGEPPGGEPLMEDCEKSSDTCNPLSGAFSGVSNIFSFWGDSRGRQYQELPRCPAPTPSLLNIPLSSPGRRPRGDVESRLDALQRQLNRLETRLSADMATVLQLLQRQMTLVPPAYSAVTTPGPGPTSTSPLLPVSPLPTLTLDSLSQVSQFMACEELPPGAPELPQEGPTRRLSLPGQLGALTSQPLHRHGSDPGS
Sequence of Nuclear receptor subfamily 1 group I member 2 (Homo sapiens) (O75469 whole entry, looked up): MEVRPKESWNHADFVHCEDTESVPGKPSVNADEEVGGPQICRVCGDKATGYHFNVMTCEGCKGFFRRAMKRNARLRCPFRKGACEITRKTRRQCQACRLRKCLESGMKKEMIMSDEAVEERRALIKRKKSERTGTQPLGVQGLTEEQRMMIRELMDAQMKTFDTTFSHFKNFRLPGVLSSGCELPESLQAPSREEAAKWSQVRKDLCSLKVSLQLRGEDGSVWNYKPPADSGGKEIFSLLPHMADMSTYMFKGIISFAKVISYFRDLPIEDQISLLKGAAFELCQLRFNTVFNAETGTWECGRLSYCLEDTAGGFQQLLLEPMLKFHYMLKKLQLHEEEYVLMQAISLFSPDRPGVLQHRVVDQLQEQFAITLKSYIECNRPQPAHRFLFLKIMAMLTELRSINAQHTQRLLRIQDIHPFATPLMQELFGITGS
Sequence of Cytochrome P450 1A2 (Homo sapiens) (P05177 whole entry, looked up): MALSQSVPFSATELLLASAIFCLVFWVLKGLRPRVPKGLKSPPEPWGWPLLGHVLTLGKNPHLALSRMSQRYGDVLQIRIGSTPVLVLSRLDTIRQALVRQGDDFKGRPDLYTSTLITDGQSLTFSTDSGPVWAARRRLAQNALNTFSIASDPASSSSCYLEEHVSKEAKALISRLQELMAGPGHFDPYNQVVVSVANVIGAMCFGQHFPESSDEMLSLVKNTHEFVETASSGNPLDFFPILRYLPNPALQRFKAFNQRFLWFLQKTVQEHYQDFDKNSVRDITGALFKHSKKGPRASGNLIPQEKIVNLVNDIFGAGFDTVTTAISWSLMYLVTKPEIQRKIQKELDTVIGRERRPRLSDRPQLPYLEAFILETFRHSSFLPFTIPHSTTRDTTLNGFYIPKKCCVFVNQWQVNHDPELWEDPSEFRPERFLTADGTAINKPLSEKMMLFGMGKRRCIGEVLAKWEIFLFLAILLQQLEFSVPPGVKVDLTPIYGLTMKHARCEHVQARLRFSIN
Sequence of Cytochrome P450 2C19 (Homo sapiens) (P33261 whole entry, looked up): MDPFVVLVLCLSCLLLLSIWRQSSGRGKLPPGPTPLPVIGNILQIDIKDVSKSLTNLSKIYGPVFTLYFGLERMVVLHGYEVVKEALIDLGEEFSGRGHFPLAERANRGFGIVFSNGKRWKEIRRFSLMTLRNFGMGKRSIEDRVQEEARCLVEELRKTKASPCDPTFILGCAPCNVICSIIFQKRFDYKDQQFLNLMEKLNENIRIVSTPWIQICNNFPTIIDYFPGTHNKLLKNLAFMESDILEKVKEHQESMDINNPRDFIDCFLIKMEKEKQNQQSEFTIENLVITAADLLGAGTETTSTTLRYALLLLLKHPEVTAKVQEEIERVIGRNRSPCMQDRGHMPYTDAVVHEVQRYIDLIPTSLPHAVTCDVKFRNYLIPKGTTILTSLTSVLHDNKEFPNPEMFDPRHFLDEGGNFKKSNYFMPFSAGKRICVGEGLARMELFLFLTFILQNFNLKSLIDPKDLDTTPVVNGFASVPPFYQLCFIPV
Sequence of Nuclear receptor subfamily 1 group I member 2 (Rattus norvegicus) (Q9R1A7 whole entry, looked up): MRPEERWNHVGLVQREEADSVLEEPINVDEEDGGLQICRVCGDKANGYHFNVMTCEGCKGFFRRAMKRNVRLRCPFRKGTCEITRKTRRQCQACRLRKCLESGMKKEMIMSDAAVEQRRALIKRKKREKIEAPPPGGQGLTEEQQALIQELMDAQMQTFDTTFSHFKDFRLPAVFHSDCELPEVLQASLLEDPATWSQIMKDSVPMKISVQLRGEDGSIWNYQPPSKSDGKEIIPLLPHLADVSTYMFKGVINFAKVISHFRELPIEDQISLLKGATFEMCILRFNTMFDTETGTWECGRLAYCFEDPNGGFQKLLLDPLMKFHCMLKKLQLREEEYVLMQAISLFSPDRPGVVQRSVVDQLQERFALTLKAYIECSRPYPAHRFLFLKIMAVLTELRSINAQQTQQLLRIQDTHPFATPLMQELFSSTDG

`CCCCCCCCC=O`: the Potency entry in test [1], in test [3], in test [6], in test [7], in test [8] and in test [9] was “inactive” each time. Also, the Potency result in [10] and in [11] was “inactive” in each case. For the same molecule, the molecule was classed as inactive in test [2], in [4] and in test [5].
Take `C=CCSCC1Nc2cc(Cl)c(S(N)(=O)=O)cc2S(=O)(=O)N1` (stereo not given): the call in test [12], in [2] and in test [5] was inactive. The Potency entry in [1] and in test [8] was “inactive” in each case.
Consider `CCC(=O)/C=C/c1ccc(OC)cc1`, for which the result in test [12], in test [2], in test [4] and in test [5] was inactive. Besides, the Potency entry in [1], in test [7], in test [10] and in [11] was “inactive” each time. Moreover, the figures for the Potency in test [13] and in test [9] were 39.9 µM (active) and 20 µM (active), respectively.
Turning to `COC(=O)CCCC(=O)O`, the Potency entry in test [1], in [3], in [6], in test [7], in [8] and in [13] was “inactive” each time. Besides, the Potency entry in [9], in test [10] and in test [11] was “inactive” in each case. In addition, the molecule was called inactive in test [2], in test [4] and in [5].
Regarding `c1ccc(CCCc2ccccn2)cc1`, the call in [12], in [2], in test [4] and in test [5] was inactive. Also, the Potency entry in test [1], in test [10] and in test [11] was “inactive” each time. Moreover, the Potency in test [13] is 35.6 µM (active); in test [9] it was 22.4 µM (active).
Turning to `CCN1CCCC(OC(=O)C(c2ccccc2)c2ccccc2)C1` (stereo not given), the molecule was called inactive in test [12], in test [2] and in test [5]. Moreover, the Potency result in [3], in [6], in test [13] and in [9] was “inactive” each time. Also, the max activation in [14] was 0.492%. In addition, the Potency in test [7] is 1.38 µM (active); in test [10], 3.38 µM (active).
Regarding `COC(=O)c1ccc(C(=O)OC)c(C(=O)OC)c1`, the Potency entry in test [1], in test [3], in test [6] and in test [7] was “inactive” throughout. Besides, the result in test [2], in [4] and in test [5] was inactive. Besides, the Potency in test [8] was 39.9 µM (active); in test [9], 7.96 µM (active).
For the molecule `Cc1c(C)n(CCN(C)C)c2ccc(C(=O)OCCN(C)C)cc12`, the outcome in test [12], in test [2], in test [4] and in [5] was inactive. Further, the Potency result in [6], in test [15], in [7], in test [8], in test [13] and in test [10] was “inactive” each time. Further, the Potency result in test [11] was “inactive”. Moreover, the Potency in [9] was 17.4 µM (active).
As to `C[C@H](O)C(=O)Nc1c(I)c(C(=O)NC(CO)CO)c(I)c(C(=O)NC(CO)CO)c1I`, the Potency result in test [1], in test [3], in [6], in test [15], in test [16] and in test [7] was “inactive” throughout. Further, the Potency entry in [13], in [9] and in test [10] was “inactive” each time. Besides, the call in [2], in test [4] and in test [5] was inactive.
`CN(C)C(=O)Nc1ccccc1`: the molecule was classed as inactive in test [12], in test [2] and in test [5]. Also, the Potency entry in [1], in test [6], in [7], in [13], in test [10] and in test [11] was “inactive” in each case.
As to `CCCOCC(C)OCC(C)O` (stereo not given), the result in test [12], in [2], in test [4] and in [5] was inactive. The Potency entry in test [1] and in test [10] was “inactive” in each case.
With `Cc1cc(C)c(NC(=O)CN(CC(=O)O)CC(=O)O)c(C)c1Br`, the Potency result in test [1], in test [3], in test [6], in test [15], in test [16] and in test [7] was “inactive” each time. Further, the Potency entry in test [8], in test [13], in [9], in [10] and in test [11] was “inactive” throughout. Moreover, the molecule was called inactive in test [2], in test [4] and in test [5]. In addition, in test [14], the max activation is -1.5%.
